High-throughput results: PubChem, several laboratories
This is a sample that favours compounds with a hit; in the whole collection about 1.9% have one here.
eIF4H inh = human eIF4H binding inhibitors, primary screen, translation initiation inhibitor project, biochemical, uHTS, fluorescence polarization; Eukaryotic translation initiation factor 4H (Homo sapiens), Q15056; eIF4H fluorescence polarization binding assay; inhibition, % at 35 µM; hit rate 0.94% among 290,000; AID 2012, 2009;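 note: calls also rest on retests at 20 µM and on dose response follow-up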
MLLE-PAM2 inh = inhibitors of PABP1 MLLE–PAM2 peptide binding, primary screen, biochemical, fluorescence polarization, FITC-PAM2, GST-MLLE; inhibition, % at 20 µM; hit rate 0.36% among 360,000; in the data active = inhibition above about 35%, passing the limit was not always enough
PABP FP inh = PABP poly(A) RNA binding inhibitors, primary screen, biochemical, fluorescence polarization, uHTS; Polyadenylate-binding protein 1 (Homo sapiens), P11940; calls only at 35 µM; hit rate 1% among 290,000; AID 2014, 2009;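 note: calls also rest on retests at 20 µM and on dose response follow-up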
eIF4E-4G inh = eIF4E–eIF4G protein interaction inhibitors, primary screen, biochemical, uHTS, TR-FRET, eIF4GI fragment | Eukaryotic translation initiation factor 4E (Mus musculus) + Eukaryotic translation … | TR-FRET eIF4E-eIF4GI(517-606) binding, 2 h | AID 782, 2007 | hit rate 0.37% among 220,000 | inhibition, % at 21.7 µM;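 active = inhibition above about 30%, limit read from the data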
14-3-3 Bad inh = inhibitors of 14-3-3 zeta/Bad binding, primary screen, biochemical, TR-FRET, bovine 14-3-3 zeta | hit rate 0.71% among 220,000 | 14-3-3 protein zeta/delta (Bos taurus), P63103 | inhibition, % at 21.7 µM | AID 781, 2007 | TR-FRET 14-3-3zeta/Dy647-pBad peptide displacement, 1 h;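 active = inhibition above about 70%, limit read from the data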
Hits are given with their value; – = inactive; ? = inconclusive; · = no result given; + = active, no number; [ ] = another dose, or the depositor's remark. Unless noted, the rule behind the calls is not given here.

SMILES	eIF4H inh	MLLE-PAM2 inh	PABP FP inh	eIF4E-4G inh	14-3-3 Bad inh
N#CCN(CC#N)C(=O)C1c2ccccc2Oc2ccccc21	–	–	–	·	·
Cc1cc(C(=O)NNC(=S)Nc2cccc(C(F)(F)F)c2)nn1C	–	–	–	·	·
Nc1nnc(SCc2ccccc2Cl)s1	7.2	–	+	77.2	–
CC[n+]1c(/C=C(/C)SC)sc2ccccc21	–	46	–	–	–
COCCNC(=O)C1(C)CCCN(C(=O)c2cc(OC)c(OC)c(OC)c2)C1 (centres undefined)	·	–	·	·	·
C=CCN1C=C2C(=O)C(C)(OC(=O)CCC(=O)OC)C(=O)C(Br)=C2C=C1c1ccc(OC)cc1 (centres undefined)	95	–	+	–	–
O=C(Nc1ccc(-n2nncc2-c2ccco2)cc1)c1cccc(F)c1	–	–	–	–	–
COC(=O)C(C(=O)OC)=C(/C=C/C=C/N(C)C)N(C)C	100.8	–	+	–	–
CCOC(=O)N1CCN(C(=O)CSc2nc3c([nH]c4ccccc43)c(=O)n2CC)CC1	–	–	–	·	·
O=c1/c(=C/c2ccc([N+](=O)[O-])cc2)sc2n1CCCN=2	–	–	–	–	80
Cc1ccc(CN2C(=O)N/C(=C\c3ccc(-c4ccc(C(=O)O)cc4C)o3)C2=O)cc1	87	–	+	–	–
CC1=CC(C)(C)[N+](C)(C)c2ccccc21	–	–	+	–	–
O=C(NNC(=O)C1C2CCC(C2)C1C(=O)O)c1ccc(Br)o1 (centres undefined)	–	·	+	–	–
COc1ccc(CCNc2nc(-c3ccc(NC(C)=O)cc3)cs2)cc1OC	–	–	–	–	–
CN(C(=O)c1cccc(NC(=O)Cc2ccc(NC(=O)C3CCN(C(=O)C4CC4)CC3)cc2)c1)C1CCC1	·	–	·	·	·
CC[n+]1c(/C=C/Nc2ccccc2)sc2ccccc21	–	–	+	–	–
N#C/C(=C/c1ccc(F)cc1)c1nnc(NC(=O)c2ccccc2)s1	88	–	+	–	–
CCOC(=O)c1c(C)oc2c1c(C=NCc1ccccn1)c(O)c1ccccc12	121	–	+	–	–
CCOC(=O)[C@H]1[C@H]2COc3ccc(Br)cc3[C@@H]2N2C(=O)c3ccc(Cl)cc3NC(=O)[C@@]12C	·	–	·	·	·
CCOC(=O)CSc1nnc(CSc2nc(C)cc(C)n2)n1Cc1ccco1	–	–	–	136[fluorescence artefact?]	–
Cn1c2ccccc2c2cc(/C=N/NC(=O)c3cc(O)cc(O)c3)ccc21	95	–	+	·	·
CN1C(=O)CCC(CCC(=O)O)(c2ccccc2O)C1=O (centres undefined)	–	–	–	·	·
Cc1cccc(CC(=O)NCCS(=O)(=O)N2CCN(c3ccccc3)CC2)c1	·	–	·	·	·
O=c1[nH]c(=S)[nH]c2c1C(c1ccc(Br)cc1)c1c([nH]c(=S)[nH]c1=O)O2	83	–	+	·	·
CCC1C(=O)C(C)(C)C(=O)OC1c1ccc([N+](=O)[O-])cc1 (centres undefined)	110	–	+	·	·
SMILES	eIF4H inh	MLLE-PAM2 inh	PABP FP inh	eIF4E-4G inh	14-3-3 Bad inh
O=C1NC(=O)C2(CCCC2)N1	·	–	·	·	·
CC1CCCCN1CC(=O)Nc1ccccc1Sc1ccccc1 (centres undefined)	–	–	–	–	–
Cc1ccc(C(=O)N/C(=C\c2cn(C)c3ccccc23)C(=O)NCCCN2CCOCC2)cc1	–	–	–	·	·
Cc1nc(NC(=O)COC(=O)/C=C/c2ccco2)c(Cl)cc1Cl	·	–	·	·	·
CCOc1cc(-c2ccc(N)c(OCC)c2)ccc1N	?	–	+	–	–
Cc1sc2nc(COC(=O)c3ccc(Cl)c(N)c3)[nH]c(=O)c2c1C	74.3	–	+	–	–
COc1cccc(C(=O)N2CCN(Cc3cc(Br)ccc3OC)CC2)c1	–	–	–	–	71.8
O=C1CC(c2ccccc2)Cc2nc(N3CCc4ccccc4C3)ncc21 (centres undefined)	–	56	–	–	–
O=C(COC(=O)CCOc1ccccc1)NCc1ccco1	94	–	+	–	–
CCn1cc(S(=O)(=O)Nc2ccc3c(c2)OCCO3)cn1	–	–	–	–	–
CCN(C(=O)Cc1ccccc1OC)c1nnc(-c2ccncc2)s1	–	–	–	–	79
O=S(=O)(O)Sc1ccccc1	·	–	·	·	·
